{
  "source": "the supplement of paper PMC9588786",
  "note": "± gives the standard deviation of the averaged measurements.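 Further: viability read as CCK-8 absorbance at 450 nm in cells co-exposed to the GPX4 inhibitor RSL3, relative to a 0.01% DMSO vehicle control.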",
  "data": [
    {"system": "HT-1080", "assay": "relative cell viability with RSL3 co-treatment (fraction of control); higher = stronger protection from RSL3-induced ferroptosis (higher viability)", "settings": "10 µM", "values": [
      {"smiles": "CCN1CCN(C(=O)Cc2ccc(Nc3ncc(F)c(Nc4ccc(C(=O)Nc5ccccc5Cl)cc4)n3)cc2)CC1", "note": "[Aurora A Inhibitor I]", "relative cell viability": "0.473 ± 0.13"},
      {"smiles": "COc1ccc(N(C(=O)Oc2c(C)cccc2C)c2ccnc(Nc3ccc(N4CCN(C)CC4)cc3)n2)c(OC)c1", "relative cell viability": "0.8133 ± 0.0058"},
      {"smiles": "COc1ccc2c(c1)/C(=C/c1cnc[nH]1)C(=O)N2", "relative cell viability": "0.797 ± 0.011"},
      {"smiles": "C/C(O)=C(\\C#N)C(=O)Nc1cc(Br)ccc1Br", "relative cell viability": "0.54 ± 0.085"},
      {"smiles": "CC(C)(C)c1cc(C=C(C#N)C#N)cc(C(C)(C)C)c1O", "note": "[Tyrphostin 9]", "relative cell viability": "0.413 ± 0.021"},
      {"smiles": "O=c1[nH]c2ccc(Cl)cc2c(N[C@@H]2CN3CCC2CC3)c1-c1nc2ccccc2[nH]1", "relative cell viability": "0.63 ± 0.046"},
      {"smiles": "Cn1cc(C2=C(c3cn(C4CCN(Cc5ccccn5)CC4)c4ccccc34)C(=O)NC2=O)c2ccccc21", "relative cell viability": "0.807 ± 0.061"},
      {"smiles": "Cc1ccccc1-n1c(Cn2ncc3c(N)ncnc32)nc2cccc(C)c2c1=O", "relative cell viability": "0.727 ± 0.049"},
      {"smiles": "CC(C)(C)c1cc(C=C(C#N)C#N)cc(Br)c1O", "relative cell viability": "0.473 ± 0.015"}
    ]}
  ]
}
